Test results reported in PubChem BioAssay AID488839 (Broad Institute, 2010).
In all, about 330,000 compounds went through this assay and about 35 (0.01%) were called active.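 The calls were made as follows: active = highest replicate inhibition of at least 50% and at least 75% of replicates reaching 50%; inconclusive = only one of the two criteria met; inactive = both criteria failed.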 The list is a sample of the results.

These molecules were tested against Cyclin-dependent kinase 5 (Homo sapiens) + Cyclin-dependent kinase 5 activator 1 (Homo sapiens) (UniProt Q00535+Q15078) (assay: CDK5/p35 phosphotransfer blockade – biochemical, single concentration, primary screen (AID 488839;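 also: plate controls were DMSO neutral control for no effect and GW8510 at 10 µM for full effect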)). Details: Recombinant CDK5/p35, ADP-Glo luminescence, 60 min; at 10 µM; hits give high values.
Cyclin-dependent kinase 5 (Homo sapiens) + Cyclin-dependent kinase 5 activator 1 (Homo sapiens), sequence (Q00535 whole entry, looked up): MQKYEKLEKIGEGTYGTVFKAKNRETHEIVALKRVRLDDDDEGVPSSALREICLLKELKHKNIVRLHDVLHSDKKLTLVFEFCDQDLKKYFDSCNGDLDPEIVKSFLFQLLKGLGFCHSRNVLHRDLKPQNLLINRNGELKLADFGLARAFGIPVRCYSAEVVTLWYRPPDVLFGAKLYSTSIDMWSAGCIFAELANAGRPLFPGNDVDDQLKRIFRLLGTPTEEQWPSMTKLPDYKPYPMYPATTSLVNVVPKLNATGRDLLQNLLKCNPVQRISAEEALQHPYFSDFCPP
Cyclin-dependent kinase 5 (Homo sapiens) + Cyclin-dependent kinase 5 activator 1 (Homo sapiens), sequence (Q15078 whole entry, looked up): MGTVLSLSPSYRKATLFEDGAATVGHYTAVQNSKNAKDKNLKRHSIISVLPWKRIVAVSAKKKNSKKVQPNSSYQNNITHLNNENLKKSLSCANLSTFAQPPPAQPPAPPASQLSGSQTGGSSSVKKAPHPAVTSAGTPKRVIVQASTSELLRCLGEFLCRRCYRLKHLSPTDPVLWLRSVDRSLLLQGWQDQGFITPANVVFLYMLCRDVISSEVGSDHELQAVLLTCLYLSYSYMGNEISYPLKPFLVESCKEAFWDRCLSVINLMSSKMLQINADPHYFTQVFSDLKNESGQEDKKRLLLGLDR

inhibition, inactive:
CN(C)C1=NC[C@H](Cc2ccccc2)N1CCc1ccc(F)cc1 0.95%, O=S(=O)(/N=C(/Nc1ccccc1)c1ccccc1)c1cccs1 0.387%, OCc1nc(CO)n(Cc2ccccc2)n1 -0.111%, COc1ccc(CCNC(=O)C(=O)NCC2OCCN2S(=O)(=O)c2ccc(OC)c(C)c2)cc1 (stereo not given) 1.39%, O=C(OCC(=O)N1CCCC1)c1ccc(Cl)nc1 1.02%, CCCCC(=O)Nc1nnc(S(=O)(=O)N(C)Cc2ccco2)s1 1.6%, CCn1cc(CN2CCCC(CNS(=O)(=O)Cc3ccccc3)C2)cn1 (stereo not given) 0.0333%, CCc1[nH]nc(C(=O)N2CCCC(CNS(=O)(=O)c3cccs3)C2)c1C (stereo not given) 0.235%, CCN1C(=O)CS/C1=N\c1nccs1 0.817%, O=C(c1cccs1)C1C(c2ccc(Br)cc2)NC(=S)NC1(O)C(F)(F)F (stereo not given) 1.75%, CCc1ccc(-c2cc(C(=O)NN3CCN(C)CC3)c3ccccc3n2)cc1 2.52%, Cc1oc(C(N)=O)cc1COc1ccc(C(N)=O)cc1 1.55%, O=C(CNCc1ccc(F)cc1)Nc1ccccc1-c1ccccc1 0.549%, S=C(NCC1CCCO1)N1CCN(c2ccc(Cl)c(Cl)c2)CC1 (stereo not given) -0.238%, COc1ccc(-c2nc3n(c2Br)CCC3)cc1 1.75%, O=C(Nc1cccc(Cl)c1)Nc1ccccc1NS(=O)(=O)c1cccs1 -1.4%, COc1ccccc1CNC(=O)COC(=O)c1cccs1 0.781%, COC(C[C@@H](O)C[C@@H](O)[C@H](C)OCc1ccccc1)OC -0.836%, N#Cc1ccccc1Sc1ccccc1C(=O)OCC(=O)NC1CCCCC1 -1.96%, O=C(CN(C(=O)c1nsc(Cl)c1Cl)c1cccc(F)c1)NC1CCCC1 0.211%, NC1=NC(=O)C2(COC(c3ccccc3Cl)OC2)S1 (stereo not given) 0.407%, Cn1c(=O)c([N+](=O)[O-])c(Oc2ccccc2)c2ccccc21 3.54%, COc1cc(CNCc2cccs2)cc(Br)c1OC -3.09%, O=S1(=O)CSCS(=O)(=O)C1 -3.39%, Cc1nn(C)c(C)c1C(C)NC(=O)c1ccc(OC2CCN(Cc3ccccn3)CC2)cc1 (stereo not given) -0.745%, Cc1cccc(N(Cc2ccccc2)C(=O)c2cc(S(=O)(=O)N3CCOCC3)ccc2F)c1 -2.98%, CCCCNC(=O)N(O)C1N(/N=C/c2ccc(N(C)C)cc2)C(=S)SC1(C)C (stereo not given) -0.992%, Cc1ccc(-c2csc(N(Cc3ccco3)C(=O)c3cccs3)n2)cc1 0.457%, c1cc(-n2cnnn2)ccc1NC1=NCCC1 -1.51%, CCc1ccccc1N(CC(=O)N1CCN(c2ccccc2F)CC1)S(C)(=O)=O 0.372%, O=C(CCn1c(=S)[nH]c2cc3c(cc2c1=O)OCO3)NCc1ccc(Cl)cc1 1.02%, Cc1cccc(C)c1NC1=NC(=S)N(c2ccc(N(C)C)cc2)C1(C)C -0.0411%, COC(=O)c1sc(C(F)(F)F)c(-c2ccccc2)c1S(=O)(=O)N(C)C -0.853%, CCOC(=O)c1nc(-c2ccc3c(c2)OCO3)[nH]c1C -1.03%, CC(=O)NC(CC(=O)Nc1nc(-c2ccccc2)c(C(C)=O)s1)c1ccccc1 (stereo not given) 0.222%, CON(C)S(=O)(=O)c1ccc2c(c1)NC(=O)C1CCCN21 (stereo not given) -2.05%, Cc1ccc(OCCCCc2c(C)n[nH]c2C)cc1 0.0918%, COC(=O)c1cc(S(=O)(=O)Nc2ccc(C)c(F)c2)c[nH]1 1.29%, O=c1cc(Cl)c2ccccc2n1-c1ccccc1 -0.318%, COc1ccc(C(=O)N2CCN(c3ccc(C(C)=O)cc3F)CC2)cc1S(=O)(=O)NC1CC1 0.384%, COc1ccc(C(C)NC(=S)NC2CCCCC2)cc1OC (stereo not given) -2.83%, CCOc1ccccc1NC(=O)COc1ccc(S(=O)(=O)N2CCCC2)cc1 -0.338%, COc1ccc(CCNC(=O)CCc2cn(C)c3ccccc23)c(OC)c1 1.21%, COc1ccc(-c2nc(CN3CCN(c4ncccn4)CC3)c(C)o2)cc1C 0.124%, COc1ccc(S(=O)(=O)N(CCCN2CCCC2=O)Cc2cc3c(C)ccc(C)c3[nH]c2=O)cc1 -2.49%, CCCCN(CC(=O)Nc1cccc(S(=O)(=O)N2CCCC2)c1)Cc1nc2ccccc2c(=O)[nH]1 0.255%, C=CCn1c(-c2ccccc2OCC)n[nH]c1=S -0.312%, Cc1ccc(NC2CCCN(C(=O)CCc3cn[nH]c3)C2)cc1C (stereo not given) 0.302%, CCCNC(=O)NCc1ccc(N2CCCC2=O)cc1 -1.59%, Cc1nn(-c2ccccc2)c(CC(C)(C)C(=O)O)c1C(=O)O 0.362%, O=C1c2ccccc2C(O)N1Cc1ccccc1Cl (stereo not given) -1.45%, Cc1cccc(-n2c(SCC(=O)Nc3cccc(S(=O)(=O)NC4=NCCCCC4)c3)nc3ccccc3c2=O)c1C 0.0416%, CN(C(=O)CC1C(=O)NCCN1Cc1ccc2ccccc2c1)C1CCOCC1 (stereo not given) 0.878%, COc1ccc(C(C)NC(=O)C2CCCC2)cc1 (stereo not given) -1.29%, O=C(NCCc1nnc2ccc(SCC(=O)N3CCOCC3)nn12)c1ccccc1 -3.67%, CCOC(=O)c1cnc2ccc(F)cc2c1Nc1ccc2c(c1)OCCO2 -0.0856%, Cc1ccc(NS(=O)(=O)c2c(C)[nH]c(=O)[nH]c2=O)cc1C -1.59%, CC1CCCCC1NCC(=O)Nc1ccccc1C(=O)Nc1ccccc1 (stereo not given) -1.88%, COCCn1c(SC(C)C(=O)NC2CC2)nnc1-c1cccc(C)c1 (stereo not given) -7.75%, COCC(C)n1c(C)cc(C(=O)COc2ccc(C)nc2[N+](=O)[O-])c1C (stereo not given) 1.15%
